MARV entry inh: inhibitors of Marburg virus binding or cell entry | Marburg virus pseudotyped entry inhibition, cell reporter | Potency, µM (highest dose often 37.8 µM), without a hit: at the highest dose activity change, negative = inhibition, hits mostly inhibitors | 300,000 compounds, 1.8% hits | AID 540276; calls by dose curve; tested in HEK293 cells; also: potency is read from the fitted curve at half-maximal effect
HCV inhibitor: inhibitors of hepatitis C virus infection | Potency, µM (doses to about 41.8 µM), without a hit: at the highest dose activity change, negative = inhibition, hits mostly inhibitors | 340,000 compounds, 3.4% hits | Huh7.5.1 HCVcc-Cre infection, luciferase reporter, 44 h; active = well fitted inhibition curve with a large enough effect; inconclusive = small, poorly fitted or top-dose-only effect, or another doubt; inactive = no such curve, though single readings can be large or run the other way; also: potency is read from the fitted curve at half-maximal effect
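A cell-based infection assay in which seeded cells (1,000 per well) receive test compound after 4 h, are inoculated with HCVcc-Cre at approximately 0.5 moi, and are incubated 44 h before luminescence detection.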
FMDV inh: antivirals against foot and mouth disease virus. FMDV antiviral cell-based qHTS. Potency, µM (doses to about 57.9 µM), inactives show at the top dose activity change, negative = inhibition, actives largely listed as inhibitors. 410,000 compounds, 1.2% hits. AID 1159524; calls by dose curve; tested in HEK293T cells; also: read-out not given here; potency is read from the fitted curve at half-maximal effect; nearly all actives have a fitted effect of over 45% in size
HCMV antiviral: blocks human cytomegalovirus replication; HFF cells, HCMV-luciferase reporter, 72 h; hits give low values; activity change, negative = inhibition, % at 57.5 µM; 410,000 compounds, 4.5% hits; in the data active = activity change below about -60%; inconclusive = no clear call, values can overlap the other calls; inactive = above about -39%
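After 16 h attachment at 37C, HFF cells received test compound and HCMV-luciferase (1 PFU/cell); reporter luminescence read 72 h later, data normalized against buffer-only and known inhibitor Salinomycin.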
LASV entry inh: blocks Lassa virus binding to or entry into cells; Lassa virus pseudotype entry inhibition, cell reporter; Potency, µM (titrated, usually from 37.9 µM), without a hit: at the highest dose activity change, negative = inhibition, usual class: inhibitors; 300,000 compounds, 1.2% hits; AID 540256; calls by dose curve; tested in HEK293 cells; also: potency is read from the fitted curve at half-maximal effect; nearly all actives have a fitted effect of over 50% in size
Numbers without * were called inactive; u = inconclusive; x = not tested or not shown; ! = not active in a repeat; [ ] = another dose, or the depositor's remark. Hits are enriched below; roughly 7.9% of the tested compounds scored in any of these assays. % is scaled to controls: 0 for no effect and ±100 for the full control effect.

SMILES	MARV entry inh	HCV inhibitor	FMDV inh	HCMV antiviral	LASV entry inh
O=C(Nc1c(-c2ccccc2)nc2ccccn12)c1ccccc1F	u	6.5%	-9.4%	-63.8*!	-9.4%[46.1 µM]
OCC1OC(n2ccc3c2ncn2ncnc32)C(O)C1O (configuration not stated)	x	x	u	-94.9*	x
CC1(C)C[C@@]2(C)CCC3=CC(=O)C=C[C@@]32O1	x	x	x	-25.7	x
O=C(Oc1ccc([N+](=O)[O-])cc1)C1CC(=O)N(c2ccc3c(c2)OCCO3)C1 (configuration not stated)	12.0%	26.7%	-3.6%	-100.1*	-15.2%
Cc1ccc(CSc2ccc3nnc(-c4ccccn4)n3n2)cc1	-9.2%	10.4%	u	0.0	-17.6%
CCn1c(SCC(=O)Nc2ccccc2N2CCCCC2)nc2c1c(=O)n(C)c(=O)n2C	u	u	u	-68.7*	4.7%
O=C(NCc1ccc(F)cc1)Nc1nnc([C@@H]2C[C@H](O)[C@@H](CO)O2)s1	x	x	-6.1%	-0.9	x
COc1ccc(NS(=O)(=O)c2ccc(N/N=C(\C)c3ccncc3)c([N+](=O)[O-])c2)cc1	6.31µM*	4.47µM*	-13.1%	-66.5*	11.6µM*
CCOc1ccc(/C=N/NC(=O)C2CC2)c(OCC)c1	7.5%[46.1 µM]	4.47µM*	-12.2%	-27.5	-22.7%[46.1 µM]
CC(CO)Nc1nc(SCc2ccccc2)nc2sc3c(c12)CCC3 (configuration not stated)	9.5%	12.6µM*	-23.0%	u	22.5%
O=C(CSc1nnc(CNC(=O)C23CC4CC(CC(C4)C2)C3)n1-c1ccc(F)cc1)Nc1ccccc1	u	u	u	36.5	u
CC(Oc1ccc(Br)cc1)C(=O)N(Cc1nc(-c2ccccc2)no1)C(C)C (configuration not stated)	u	x	u	-70.4*	-16.2%[46.1 µM]
O=C(NCc1cccnc1)c1cc(C2CCCCN2S(=O)(=O)c2cccc3cccnc23)on1 (configuration not stated)	x	x	-11.0%	-27.3	x
Cn1c(=O)c(-c2cccs2)nc2cnc(N3CCOCC3)nc21	x	x	22.5%	x	x
C/C(Cl)=C\Cn1c(O)c(N=NC(N)=S)c2ccccc21	10µM*	-19.8%	u	-17.7	-17.1%
COCCNc1nc(SCc2ccccc2)nc2sc3c(c12)CCC3	-0.6%	u	u	-9.2	4.7%
Cc1ccc(S(=O)(=O)NC2=C(N3CCN(c4ccccc4F)CC3)C(=O)c3ccccc3C2=O)cc1	u	u	-23.4%	-29.0	u
CC(C)c1ccc(NC(=O)CSc2nc(=O)n(Cc3ccccn3)c3c2CCC3)cc1	x	x	0.0%	-102.3*	-34.6%[46.1 µM]
CCc1ccccc1N1CC(c2nc3ccccc3n2CCOc2ccc(Cl)c(C)c2)CC1=O (configuration not stated)	u	x	28.2µM*	-62.4*	u
COc1ccc(-n2c(=O)c3ccc(C(=O)NCc4ccc(C)cc4)cc3n(CC(=O)Nc3ccc(C)cc3)c2=O)cc1	15.1%[46.1 µM]	x	-26.1%	-70.8*	3.0%[46.1 µM]
C=COCCNC(=O)Nc1ccc(Cl)c(Cl)c1	8.4%	10µM*	x	-60.2*	13.4%
CCOC(=O)c1cn(-c2ccccc2)nc1-c1cccnc1	u	10µM*	-10.0%	41.2	2.6%
CCc1ccc(/C=C2\SC(=S)N(CCCC(=O)NCCCN3CCOCC3)C2=O)cc1	x	x	u	-7.4	x
Nc1ncnc2c1ccn2[C@@H]1O[C@H](CO)[C@@H](O)[C@H]1O	x	35.5µM*	u	-106.3*	x
COc1cccc(NC(=O)c2ccc(NCCCN3CCC(C)CC3)c([N+](=O)[O-])c2)c1	3.98µM*	u	-3.5%	-24.2	-15.2%[46.1 µM]
SMILES	MARV entry inh	HCV inhibitor	FMDV inh	HCMV antiviral	LASV entry inh
CO[C@@H]1CN(C)C(=O)c2cc(NC(=O)NC3CCCCC3)ccc2OC[C@@H](C)N(CCc2ccccc2)C[C@@H]1C	x	x	0.0%	11.6	x
CC(C(=O)Nc1ccccc1Br)N1c2cccc3cccc(c23)S1(=O)=O (configuration not stated)	u	u	18.1%	u	u
CN(CC(=O)Nc1cccc(S(=O)(=O)NC2=NCCCCC2)c1)Cc1ccc(C(C)(C)C)cc1	u	u	-17.3%	9.1	u
COc1ccc(NC(=O)C[C@H]2C(=O)N(C3CCCCC3)C[C@@H]2c2ccccc2)cc1	x	x	-1.7%	26.1	x
O=C(Nc1ccc(CN2CCOCC2)cc1)c1cc(Br)ccc1Cl	x	-12.2%	-9.0%	-10.6	x
Nc1ccn(Cc2ccccc2)n1	u	6.9%	-16.4%	43.2	-26.8%[46.1 µM]

From PubChem BioAssay
